Bioassay records (PubChem BioAssay)
This is a sample that favours compounds with a hit; in the whole collection about 7.4% have one here.
3T3 cytotox = cytotoxic compounds in NIH 3T3 cells; NIH 3T3 viability, CellTiter-Glo ATP luminescence, 48-72 h; Potency, µM (series often up to 96.7 µM), without a hit: at the highest dose activity change, negative = cytotoxicity, actives largely listed as inhibitors; 4.3% of 94,000 active; further: nearly all actives have a fitted effect of over 55% in size
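NIH 3T3 cells at 400 cells/well received 23 nL of compound by pintool and were incubated 48 or 72 h at 37 °C. Viability was read as ATP-coupled CellTiter-Glo luminescence.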
hNpr1 antagonist = human Npr1 receptor antagonism; P16066; HEK293 hNpr1 GloSensor cGMP, ANP-stimulated luminescence; 1.6% of 76,000 active; Potency, µM (highest dose often 46.3 µM), inactives show top-dose activity change, negative = inhibition, usual class: inhibitors; AID 1347048; calls by dose curve; further: nearly all actives have a fitted effect of over 60% in size
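HEK293 cells stably expressing human Npr1 and cGMP GloSensor pGS-40F, loaded 2 h with 2% GloSensor reagent, given compound 30 min at room temperature. Luminescence read before and 20 min after 0.1 nM hNppA.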
Luciferase inh = inhibitors of firefly (Photinus pyralis) luciferase; 2.5% of 76,000 active; Potency, µM (series often up to 115 µM), most hits filed as inhibitors; P08659; AID 1347043; purified P. pyralis luciferase, luminescence, biochemical; further: nearly all actives have a fitted effect of over 65% in size
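Biochemical qHTS: compound (6-point titration) added to 10uM D-luciferin plus 10uM ATP in Tris acetate pH 7.5 buffer with Mg, Tween-20 and BSA, then purified enzyme at 10nM; light output imaged.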
SNCA expr inh = inhibitors of alpha-synuclein (SNCA) gene expression. 0.17% of 140,000 active. HEK-293 SNCA-luciferase knock-in, luminescence, 24 h. Potency, µM (series often up to 57.2 µM), for the others: top-dose activity change, negative = inhibition, usual class: inhibitors;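 further: plate controls were DMSO cells for no effect and cell-free wells for full effect; nearly all actives have a fitted effect of over 45% in size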
HEK293 tox = cytotoxic compounds in HEK 293 cells. 6.6% of 94,000 active. Potency, µM (doses to about 115 µM), without a hit: top-dose activity change, negative = cytotoxicity, actives largely listed as inhibitors. HEK 293 viability, ATP luminescence (CellTiter-Glo), 48-72 h; further: nearly all actives have a fitted effect of over 60% in size
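Read-out: CellTiter-Glo ATP luminescence. Cells: HEK 293, 250 cells/well. Exposure: 48 or 72 hr, 37 degree Celsius.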
HEK293 viab = cell viability loss counter-screen | HEK-293-SNCA-luc viability, GF-AFC fluorescence, 24 h | Potency, µM (highest dose often 57.1 µM), inactives show at the top dose activity change, negative = cytotoxicity, usual class: cytotoxic | 0.12% of 150,000 active;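 further: 0% = DMSO-treated cells and -100% = medium-only wells without cells; nearly all actives have a fitted effect of over 30% in size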
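Cytotoxicity counterscreen: after 24 h compound treatment of genome-edited SNCA-luciferase HEK-293 cells, live-cell protease substrate GF-AFC read by fluorescence after 30 min; activity scaled between DMSO (0%) and medium-only (-100%), curves Hill-fitted.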
Active calls of the source: *; i = inactive; ? = inconclusive; . = no result shown; [ ] = another dose, or the depositor's remark. Unless noted, the call rests on the fitted dose curve; in most records, active means well fitted curve in the direction sought with a large enough effect; inconclusive means small, poorly fitted or top-dose-only effect, or another doubt; inactive means no such curve, though single readings can be large; an effect the other way counts as inactive or inconclusive. Unless noted, on the % scale 0 is the no-effect control and ±100 the full control effect; potency means the concentration at half of the fitted maximal effect.

SMILES	3T3 cytotox	hNpr1 antagonist	Luciferase inh	SNCA expr inh	HEK293 tox	HEK293 viab
CCc1ccc(C(=O)N2CCc3[nH]nc(C(=O)NC4CCN(C)CC4)c3C2)cc1	-22.8%	4.2%	i	-6.6%	?	-6.2%
CC(C)CN(C)C(=O)c1cc(-c2cnn(C(C)C)c2)nc2ccc(F)cc12	-27.2%	-0.5%	i	6.7%	?	-13.4%
O=[S+]([O-])(c1cccs1)N1CCC2(CC1)CC(Cc1ccccc1)=NO2	?	-30.5%	i	-12.2%	44.7µM*	0.9%
O=C1NCCCCCN(C(=O)CC2CCCC2)[C@@H]2C[C@@H](C(=O)N3CCc4ccccc4C3)C[C@H]12	?	-10.9%	i	-6.7%	31.6µM*	-4.1%
CCC1CN(c2ccc(-c3nc(-c4ccc(OC)cc4)no3)cn2)CCN1C (stereo not given)	79.4µM*	-3.7%	?	85.4%	?	-6.4%
CC(=O)NCc1nnc2n1C(C(=O)NCCN1CCOCC1)CC2 (stereo not given)	-9.7%	.	.	7.9%	-1.1%	7.0%[12.5 µM]
Cc1ccc(Cc2ccccc2C(=O)N2CCOC(C(F)(F)F)C2)cc1 (stereo not given)	-27.9%	-11.3%	i	-9.3%	?	1.3%
CC(=O)NC1(C)CCN(Cc2ccccc2-c2ccccc2Oc2ccccc2)C1 (stereo not given)	79.4µM*	-18.0%[70.6 µM]	i	?	?	?
OC(c1ccccc1)c1nc(Nc2ccc(C(F)(F)F)cc2)n[nH]1 (stereo not given)	?	-16.0%[70.6 µM]	i	-0.9%[87.6 µM]	?	-2.5%[87.6 µM]
O=C(Cc1ccccc1F)N1CC2CC(C1)[C@H]1CCCC(=O)N1C2 (stereo not given in full)	i	0.7%	i	-12.2%	4.5%	-0.7%
COc1cccc(CN2CCC(Oc3ccc(C(=O)NC4CCCC4)cc3Cl)CC2)c1	?	-11.8%	i	-3.0%	?	-6.2%
O=C(c1ccc(Cl)cn1)N1CCCCC12Cc1ccccc1NC2=O (stereo not given)	-22.2%	0.0%	i	-14.5%	-14.5%	-16.9%
CCc1ccc(NC(=O)c2cc(-c3ccc[nH]3)n[nH]2)cc1	-16.9%	7.4%	3.16µM*	6.2%	?	-0.6%
C1=CC[C@H]2CN(c3nccc(-c4ccccn4)n3)C[C@H]2C1	?	-12.8%	i	66.2%	44.7µM*	-5.6%
O=C(c1cccs1)N1CCCn2cc(-c3ccc4c(c3)OCO4)nc21	i	3.5%	39.8µM*	104.3%	?	-10.3%
c1cnc2c(c1)nc1n2[C@@H](CNC2CCCCC2)COC1	-8.5%[174 µM]	-1.8%[70.6 µM]	i	-0.1%[87.6 µM]	-12.1%[230 µM]	-9.4%[87.6 µM]
COc1cccc(NC(=O)c2ccc3c(c2)NC(C)(COCCN(C)C)CO3)c1 (stereo not given)	?	-1.0%[70.6 µM]	?	12.7%[87.6 µM]	?	2.6%[87.6 µM]
Nc1cccn2nc(-c3ccccc3)nc12	?	-14.6%	15.8µM*	165.5%	-18.0%	0.9%
Cc1ccc(C2Cn3nnc(C(=O)N4CCC(C(=O)NC5CCC(C)CC5)CC4)c3CO2)cc1 (stereo not given)	-21.9%	-3.6%	28.2µM*	5.2%	-15.4%	0.5%
CCc1noc(-c2cccn3c(CNC(=O)COc4ccccc4)nnc23)n1	-28.9%	-14.1%	i	?	-13.2%	-4.8%
Cc1ccccc1C(=O)N(C)C1CCCc2ccccc21 (stereo not given)	?	3.9%[70.6 µM]	i	-3.8%[87.6 µM]	89.1µM*	0.3%[87.6 µM]
COc1ccccc1-c1cccc(C(=O)N2CCN(C(=O)c3ccccc3C)CC2)c1	35.5µM*	.	.	-9.4%	31.6µM*	-25.2%[12.5 µM]
COc1ccc(Nc2ccnc(N3CCC(NC(=O)c4ccccc4C)CC3)n2)cc1	39.8µM*	.	.	-0.6%	39.8µM*	-1.1%
